Source: PubChem BioAssay
T cruzi growth-1 – blocks T. cruzi growth in NIH3T3 culture; T. cruzi beta-gal in NIH3T3, GalScreen luminescence, 90 h; inhibition, % at 8.34 µM; hit rate 5.9% among 77,000;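 active = mean inhibition above about 93%, with at least 55% of replicates each passing it, limit read from the data, passing the limit was not always enough; inconclusive = only one of those two conditions holds; inactive = neither condition holds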
C diff growth – C. difficile growth inhibition; Clostridium difficile clinical isolate growth, OD600, 24 h; active compounds read low; growth activity, negative = inhibition, % at 16 µg/mL (by protocol); hit rate 0.25% among 86,000;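 active = mean growth activity at or below -80% and every replicate also at or below -80%; inconclusive = mean at or below -80% but some replicate above -80%; inactive = mean growth activity above -80%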
Pf Dd2 inh – blocks growth of Plasmodium falciparum Dd2 parasites; hit rate 2.3% among 94,000; activity change, % at 10 µM; P. falciparum Dd2 growth, SYBR Green, 72 h; active compounds read low; in the data active = activity change below about -80%; inconclusive = no clear call, values can overlap the other calls
T cruzi growth-2 – blocks T. cruzi growth in NIH3T3 host cells | inhibition, % at 8.35 µM | shares compounds with T cruzi growth-1 | hit rate 72% among 5,600 | AID 651739 | T. cruzi beta-gal in NIH3T3, GalScreen luminescence, 90 h;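 active = mean replicate inhibition above about 95% and at least 55% of replicates individually reaching it, limit read from the data; inconclusive = only one of the two criteria is met; inactive = neither criterion is met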
T cruzi growth-3 – Trypanosoma cruzi proliferation inhibition | shares compounds with T cruzi growth-1 | T. cruzi beta-gal in NIH3T3, GalScreen luminescence, 90 h | inhibition, % at 2.09 µM | hit rate 21% among 5,600 | AID 651740;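 active = mean inhibition above about 95%, with at least 55% of replicates also reaching it, limit read from the data; inconclusive = meets just one of the two conditions; inactive = meets neither condition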
NIH3T3 tox – NIH/3T3 (mouse) viability loss. shares compounds with T cruzi growth-1. NIH/3T3 viability, CellTiter-Glo ATP luminescence, 90 h. cytotoxicity (signal decrease), % at 8.35 µM. hit rate 14% among 5,600. AID 651742;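 active = mean signal decrease across replicates above about 35% based on untreated-well scatter, with enough replicates individually passing, limit read from the data; inconclusive = no rule stated though some were filed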
NIH3T3 tox 2 – cytotoxicity in mouse NIH/3T3 fibroblasts; shares compounds with T cruzi growth-1; NIH/3T3 viability, CellTiter-Glo ATP luminescence, 90 h; inhibition, % at 24.9 µM; hit rate 56% among 5,600; AID 651744;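 active = mean loss of cell viability signal at or above a set limit, and enough replicates individually reaching it; inconclusive = meets only the mean limit or only the replicate share; inactive = meets neither condition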
Hits are given with their value; n = inactive; u = inconclusive; x = not tested or not shown; ! = not active in a repeat. Shown are actives, neighbours in structure and some others; about 6.7% of the full set was active somewhere.

SMILES	T cruzi growth-1	C diff growth	Pf Dd2 inh	T cruzi growth-2	T cruzi growth-3	NIH3T3 tox	NIH3T3 tox 2
O=C(C[C@@H]1C[C@H]2c3cc(NC(=O)c4ccc5c(c4)OCO5)ccc3O[C@H]2[C@H](CO)O1)NC1CCCCC1	n	x	n	x	x	x	x
CNC(=O)C[C@H]1CC[C@@H]2[C@H](COC[C@H](O)CN2C(=O)Nc2ccc(Cl)c(Cl)c2)O1	n	n	n	x	x	x	x
COc1ccc2c3c(n(C)c2c1)[C@@H](CO)N(C)CC31CN(S(=O)(=O)c2cn(C)cn2)C1	x	n	n	x	x	x	x
C[C@H]1CN([C@@H](C)CO)C(=O)Cc2cc(NC(=O)C3CCCCC3)ccc2O[C@@H]1CN(C)Cc1ccc(-c2ccccc2)cc1	99	n	n	104	n	n	n
Cc1ccc(S(=O)(=O)Nc2ccc3c(c2)C(=O)N([C@@H](C)CO)C[C@H](C)[C@@H](CN(C)C(=O)Cc2ccccc2)OCCCC[C@@H](C)O3)cc1	u	x	n	106	n	n	n
CCC(=O)N1CCCCN2[C@H](CO)[C@H](c3ccc(C#Cc4cccnc4)cc3)[C@H]2C1	101	n	n	100	n	n	n
C[C@@H]1CN([C@@H](C)CO)C(=O)c2cc(NS(=O)(=O)c3ccc(F)cc3)ccc2O[C@H]1CN(C)Cc1ccc(Cl)c(Cl)c1	u	n	n	105.1	n	n	103.7
CO[C@H]1CN(C)C(=O)c2cc(NC(=O)C3CC3)ccc2OC[C@@H](C)N(C(=O)Cc2ccccn2)C[C@@H]1C	n	n	n	x	x	x	x
CN(C[C@@H]1N[C@H](CO)[C@@H]1c1ccc(C#CCC2CCCC2)cc1)S(C)(=O)=O	x	n	n	x	x	x	x
C[C@@H]1CN([C@H](C)CO)C(=O)c2cc(NS(=O)(=O)c3ccc(Cl)cc3)ccc2O[C@@H](C)CCCCO[C@@H]1CN(C)S(=O)(=O)c1cccs1	101	n	n	116	n	n	n
C[C@H]1CN([C@@H](C)CO)C(=O)CCCn2cc(nn2)CO[C@@H]1CN(C)Cc1ccccc1	n	x	n	x	x	x	x
O=C(C[C@@H]1C[C@@H]2c3cc(NC(=O)Nc4ccccc4)ccc3O[C@@H]2[C@H](CO)O1)NCC1CC1	101.5	n	n	n	n	n	n
CCCNC(=O)N1[C@H](CO)[C@H](c2ccc(C3=CCCC3)cc2)[C@H]1CNC(C)=O	n	n	n	x	x	x	x
C[C@H]1CCCCO[C@@H](CN(C)S(=O)(=O)c2ccccc2)[C@@H](C)CN([C@@H](C)CO)C(=O)c2cc(NS(=O)(=O)c3ccccc3)ccc2O1	n	x	n	x	x	x	x
CCS(=O)(=O)N1[C@H](CO)[C@H](c2ccc(C3=CCCCC3)cc2)[C@@H]1C#N	n	n	n	x	x	x	x
C[C@@H]1CN([C@@H](C)CO)S(=O)(=O)c2ccc(-c3ccc(C#N)cc3)cc2O[C@H]1CN(C)C(=O)Nc1cc(F)ccc1F	n	n	n	x	x	x	x
C[C@@H]1CCCCO[C@H](CN(C)S(=O)(=O)c2ccc(Cl)cc2)[C@@H](C)CN([C@H](C)CO)C(=O)c2cc(NC(=O)C3CCCCC3)ccc2O1	n	n	n	x	x	x	x
Cc1cccc(S(=O)(=O)N2CC[C@@H]3[C@H]2c2cc(-c4ccccc4F)ccc2N[C@@H]3CO)c1	n	n	n	x	x	x	x
C[C@@H]1CN([C@H](C)CO)C(=O)c2cc(C#Cc3ccccc3F)cnc2O[C@@H]1CN(C)C	98.1	n	n	n	n	n	u
CCCc1cn(CC[C@H]2CC[C@@H](NC(=O)C3CCCC3)[C@@H](CO)O2)nn1	x	n	n	x	x	x	x
O=C(C[C@H]1CC[C@@H]2[C@H](COC[C@H](O)CN2CCC(F)(F)F)O1)NCc1ccc(Oc2ccccc2)cc1	n	n	x	x	x	x	x
O=C(C[C@@H]1C[C@H]2c3cc(NC(=O)Nc4ccc(F)cc4)ccc3O[C@H]2[C@@H](CO)O1)NCC1CC1	n	n	n	x	x	x	x
COCC(=O)N(C)C[C@H]1Oc2cc(C#CC(C)C)ccc2S(=O)(=O)N([C@@H](C)CO)C[C@H]1C	n	n	n	x	x	x	x
O=C(C[C@H]1CC[C@H]2[C@@H](COC[C@H](O)CN2C(=O)Nc2ccc(C(F)(F)F)cc2)O1)NC1Cc2ccccc2C1	121	-90!	n	105	n	51	107
C[C@@H]1CN([C@H](C)CO)C(=O)c2cc(NC(=O)Cn3cnnn3)ccc2O[C@@H]1CN(C)C	x	n	n	x	x	x	x
SMILES	T cruzi growth-1	C diff growth	Pf Dd2 inh	T cruzi growth-2	T cruzi growth-3	NIH3T3 tox	NIH3T3 tox 2
C[C@@H]1CCCCO[C@@H](CN(C)Cc2ccc(Cl)c(Cl)c2)[C@@H](C)CN([C@H](C)CO)C(=O)c2cc(NC(=O)Nc3ccc(F)cc3)ccc2O1	109.0	x	n	101.1	108.5	n	n
COc1ccc(NC(=O)N(C)C[C@@H]2OCCCC[C@H](C)Oc3ccc(NS(=O)(=O)c4ccc(OC)cc4)cc3C(=O)N([C@H](C)CO)C[C@H]2C)cc1	x	n	n	x	x	x	x
COCC(=O)N(C)C[C@H]1Oc2cc(C#CC3CCCC3)ccc2S(=O)(=O)N([C@@H](C)CO)C[C@@H]1C	n	x	n	x	x	x	x
COc1ccc2c3c(n(C)c2c1)[C@H](CO)N(C(=O)Nc1ccccc1F)CC31CCN(C(=O)c2ccccc2)CC1	x	n	n	x	x	x	x
C[C@H](CO)N1C[C@H](C)[C@@H](CN(C)CC2CCCC2)Oc2cc(C3=CCCC3)ccc2S1(=O)=O	102.8	n	n	103.1	n	n	107.2
C[C@@H]1CN([C@@H](C)CO)C(=O)c2cc(NC(=O)Nc3ccccc3)ccc2O[C@@H](C)CCCCO[C@H]1CN(C)C(=O)CCC(F)(F)F	n	n	n	x	x	x	x
CCC(=O)N1CC[C@H]2[C@H](CO)Nc3ccc(C#Cc4ccc(OC)cc4)cc3[C@H]21	x	n	n	x	x	x	x
COc1ccc(CN(C)C[C@H]2OCCCC[C@H](C)Oc3ccc(NS(=O)(=O)c4ccc(F)cc4)cc3C(=O)N([C@@H](C)CO)C[C@H]2C)cc1	102.7	n	n	105.5	n	n	103.3
O=C(C[C@@H]1CC[C@@H]2[C@H](COC[C@H](O)CN2C(=O)Nc2ccc(C(F)(F)F)cc2)O1)NC1Cc2ccccc2C1	n	n	n	x	x	x	x
COc1ccc2c3c(n(C)c2c1)[C@@H](CO)N(C(=O)C1CCCCC1)CC31CCN(C(=O)Nc2cccc(F)c2)CC1	x	x	n	x	x	x	x
COc1ccc(CN(C)C[C@@H]2Oc3ccc(NC(=O)CCCN(C)C)cc3C(=O)N([C@@H](C)CO)C[C@H]2C)cc1	x	n	n	x	x	x	x
COc1ccc(-c2ccc(C3[C@H]4CNC[C@@H]3N4S(=O)(=O)c3ccc(OC)cc3)cc2)cc1 (some centres undefined)	x	n	n	x	x	x	x
COc1ccc(NC(=O)N2CCCCN3[C@@H](CO)[C@H](c4ccc(C#CCC(C)C)cc4)[C@@H]3C2)cc1	114	n	n	98	106	118	103
